Assay results from PubChem BioAssay (Tox21).
Records with an inconclusive call do not appear. The source made the active and inactive calls. The call rests on the fitted dose curve; in most records, active means well fitted curve in the direction sought with a large enough effect in the repeat runs; inconclusive means weak or mixed curves; inactive means no such curve, though single readings can be large; an effect the other way counts as inactive or inconclusive.

What was measured:
[1] = A CellTox Green Cytotoxicity Assay to monitor cytotoxicity in HEK293 cells - 40 hour (AID 1224871); further: nearly all actives have a fitted effect of over 45% in size
Outline: (§1)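 HEK293 cells premixed with CellTox Green dye were seeded at 600 cells/well and left 5 h at 37 C/5% CO2 before pin transfer of 23 nL compound in DMSO. Fluorescence from dye bound to dead-cell DNA was read during 40 h treatment.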

[2] = qHTS RealTime-Glo MT Cell Viability Assay in HEK293 cells - 16 hour (AID 1224872); further: top concentration of the series differs between compounds; nearly all actives have a fitted effect of over 50% in size
Outline: (§2)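 Quantitative high-throughput screen of the Tox21 10K library in HEK293: cells and RealTime-Glo reagents plated together, compound added at 5 h, luminescence monitored through 40 h at 37 C.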

[3] = qHTS RealTime-Glo MT Cell Viability Assay in HepG2 cells - 8 hour (AID 1224873); further: nearly all actives have a fitted effect of over 55% in size
Outline: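 Real-time viability: cells seeded at 600 per well together with NanoLuc and cell-permeant prosubstrate, compounds added after 5 h incubation. Luminescence tracked at 0, 8, 16, 24, 32 and 40 h of exposure.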

[4] = qHTS RealTime-Glo MT Cell Viability Assay in HEK293 cells - 40 hour (AID 1224874); conditions: RealTime-Glo luminescence; max response: hits give low values; further: nearly all actives have a fitted effect of over 50% in size
Outline: (§3)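 HEK293 cells mixed with RealTime-Glo reagents (NanoLuc plus cell-permeant prosubstrate) at 600 cells/well, preincubated 5 h at 37 C/5% CO2, then given 23 nL compound in DMSO. Nonlytic luminescence from viable cells was read at 0, 8, 16, 24, 32 and 40 h.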

[5] = A CellTox Green Cytotoxicity Assay to monitor cytotoxicity in HEK293 cells - 24 hour (AID 1224875); further: series mostly up to about 77 µM; nearly all actives have a fitted effect of over 45% in size
Outline: as §1

[6] = A CellTox Green Cytotoxicity Assay to monitor cytotoxicity in HepG2 cells - 16 hour (AID 1224876); further: nearly all actives have a fitted effect of over 45% in size
Outline: (§4)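 HepG2 cells were seeded together with the CellTox Green dye at 600 cells/well, left 5 h at 37 C/5% CO2, then given compounds in DMSO. Fluorescence from dye bound to dead-cell DNA was read repeatedly over 40 h of treatment at 37 C.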

[7] = qHTS RealTime-Glo MT Cell Viability Assay in HepG2 cells - 32 hour (AID 1224877); further: nearly all actives have a fitted effect of over 55% in size
Outline: (§5)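 Compound treatment began 5 h after plating HepG2 cells (600/well) with NanoLuc luciferase and prosubstrate. Plates stayed at 37 C for 40 h; luminescence was captured at six time points, 0 h through 40 h.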

[8] = A CellTox Green Cytotoxicity Assay to monitor cytotoxicity in HepG2 cells - 24 hour (AID 1224878); further: nearly all actives have a fitted effect of over 45% in size
Outline: as §4

[9] = A CellTox Green Cytotoxicity Assay to monitor cytotoxicity in HepG2 cells - 40 hour (AID 1224879); further: nearly all actives have a fitted effect of over 40% in size
Outline: as §4

[10] = qHTS RealTime-Glo MT Cell Viability Assay in HEK293 cells - 0 hour (AID 1224880)
Outline: as §3

[11] = A CellTox Green Cytotoxicity Assay to monitor cytotoxicity in HEK293 cells - 32 hour (AID 1224881); further: nearly all actives have a fitted effect of over 40% in size
Outline: as §1

[12] = A CellTox Green Cytotoxicity Assay to monitor cytotoxicity in HepG2 cells - 0 hour (AID 1224882); further: nearly all actives have a fitted effect of over 35% in size
Outline: as §4

[13] = A CellTox Green Cytotoxicity Assay to monitor cytotoxicity in HepG2 cells - 32 hour (AID 1224883); further: nearly all actives have a fitted effect of over 50% in size
Outline: as §4

[14] = A CellTox Green Cytotoxicity Assay to monitor cytotoxicity in HEK293 cells - 8 hour (AID 1224884); further: nearly all actives have a fitted effect of over 35% in size
Outline: as §1

[15] = qHTS RealTime-Glo MT Cell Viability Assay in HepG2 cells - 16 hour (AID 1224885); further: nearly all actives have a fitted effect of over 50% in size
Outline: as §5

[16] = qHTS RealTime-Glo MT Cell Viability Assay in HEK293 cells - 24 hour (AID 1224886)
Outline: as §2

[17] = qHTS RealTime-Glo MT Cell Viability Assay in HEK293 cells - 8 hour (AID 1224887)
Outline: as §3

[18] = A CellTox Green Cytotoxicity Assay to monitor cytotoxicity in HEK293 cells - 16 hour (AID 1224888); further: nearly all actives have a fitted effect of over 35% in size
Outline: as §1

[19] = qHTS RealTime-Glo MT Cell Viability Assay in HepG2 cells - 0 hour (AID 1224889); further: nearly all actives have a fitted effect of over 50% in size
Outline: as §5

[20] = A CellTox Green Cytotoxicity Assay to monitor cytotoxicity in HepG2 cells - 8 hour (AID 1224890); further: nearly all actives have a fitted effect of over 45% in size
Outline: as §4
On the % scale 0 is the no-effect control and ±100 the full control effect.

CCC(C)(C#N)N=NC(C)(C#N)CC (stereo not drawn)
inactive: Potency [1] | Potency [2] | outcome [3] | max response [4] 2.46% | Potency [5] | Potency [6] | Potency [7] | Potency [8] | Potency [9] | outcome [10] | Potency [11] | outcome [12] | Potency [13] | Potency [14] | Potency [15] | Potency [16] | Potency [17] | Potency [18] | outcome [19] | Potency [20]

CNC(=O)NC(O)C(Cl)(Cl)Cl (stereo not drawn)
inactive: Potency [1] | Potency [2] | outcome [3] | max response [4] 9.22% | Potency [5] | Potency [6] | Potency [7] | Potency [8] | Potency [9] | outcome [10] | Potency [11] | outcome [12] | Potency [13] | Potency [14] | Potency [15] | Potency [16] | Potency [17] | Potency [18] | outcome [19]

S=C=S
inactive: Potency [1] | Potency [2] | outcome [3] | max response [4] 6.94% | Potency [5] | Potency [6] | Potency [7] | Potency [8] | Potency [9] | outcome [10] | Potency [11] | outcome [12] | Potency [13] | Potency [14] | Potency [15] | Potency [16] | Potency [17] | Potency [18] | Potency [20]

CC(C)(C1CCC(O)CC1)C1CCC(O)CC1 (stereo not drawn)
inactive: Potency [1] | Potency [2] | outcome [3] | max response [4] -18.7% | Potency [5] | Potency [6] | Potency [7] | Potency [8] | Potency [9] | outcome [10] | Potency [11] | outcome [12] | Potency [13] | Potency [14] | Potency [15] | Potency [16] | Potency [17] | Potency [18] | Potency [20]

COC(=O)c1ccc(CBr)cc1
inactive: Potency [1] | Potency [2] | outcome [3] | max response [4] 3.15% | Potency [5] | Potency [6] | Potency [7] | Potency [8] | Potency [9] | outcome [10] | Potency [11] | outcome [12] | Potency [13] | Potency [14] | Potency [15] | Potency [16] | Potency [17] | Potency [18] | Potency [20]

O=[N+]([O-])c1cccc(CCl)c1
inactive: Potency [1] | Potency [2] | outcome [3] | max response [4] 6.77% | Potency [5] | Potency [6] | Potency [7] | Potency [8] | Potency [9] | outcome [10] | Potency [11] | outcome [12] | Potency [13] | Potency [14] | Potency [15] | Potency [16] | Potency [17] | Potency [18] | outcome [19] | Potency [20]

N[C@@H](Cc1ccc(Oc2cc(I)c(O)c(I)c2)c(I)c1)C(=O)O
inactive: Potency [1] | Potency [2] | outcome [3] | max response [4] 5.88% | Potency [5] | Potency [6] | Potency [7] | Potency [8] | Potency [9] | outcome [10] | Potency [11] | outcome [12] | Potency [13] | Potency [14] | Potency [15] | Potency [16] | Potency [17] | Potency [18] | outcome [19] | Potency [20]

CCCOC(=O)Cc1ccc(OCC(=O)N(CC)CC)c(OC)c1
inactive: Potency [1] | Potency [2] | outcome [3] | max response [4] -5.19% | Potency [5] | Potency [6] | Potency [7] | Potency [8] | Potency [9] | outcome [10] | Potency [11] | outcome [12] | Potency [13] | Potency [14] | Potency [15] | Potency [16] | Potency [17] | Potency [18] | outcome [19] | Potency [20]

CCc1ccc(C2CCNCC2)cc1
inactive: Potency [1] | Potency [2] | outcome [3] | max response [4] 7.03% | Potency [5] | Potency [6] | Potency [7] | Potency [8] | Potency [9] | Potency [11] | outcome [12] | Potency [13] | Potency [14] | Potency [15] | Potency [16] | Potency [17] | Potency [18] | outcome [19] | Potency [20]

CC1N=C(N)OC1c1ccccc1 (stereo not drawn)
inactive: Potency [1] | Potency [2] | outcome [3] | max response [4] -2.35% | Potency [5] | Potency [6] | Potency [7] | Potency [8] | Potency [9] | outcome [10] | Potency [11] | outcome [12] | Potency [13] | Potency [14] | Potency [15] | Potency [16] | Potency [17] | outcome [19] | Potency [20]

Cc1ccc2cc(C)ccc2c1
inactive: Potency [1] | Potency [2] | outcome [3] | max response [4] 8.7% | Potency [5] | Potency [6] | Potency [7] | Potency [8] | Potency [9] | outcome [10] | Potency [11] | outcome [12] | Potency [13] | Potency [14] | Potency [15] | Potency [16] | Potency [17] | outcome [19] | Potency [20]

CN(C)CCN(C)C
inactive: Potency [1] | Potency [2] | outcome [3] | max response [4] 7.83% | Potency [5] | Potency [6] | Potency [7] | Potency [8] | Potency [9] | outcome [10] | Potency [11] | outcome [12] | Potency [14] | Potency [15] | Potency [16] | Potency [17] | outcome [19] | Potency [20]

CNC(=O)O/N=C(/CSC)C(C)(C)C
inactive: Potency [1] | Potency [2] | outcome [3] | max response [4] -0.61% | Potency [5] | Potency [6] | Potency [7] | Potency [8] | Potency [9] | outcome [10] | Potency [11] | outcome [12] | Potency [13] | Potency [14] | Potency [15] | Potency [16] | Potency [18] | outcome [19] | Potency [20]

O=C(Cl)C(Cl)Cl
inactive: Potency [1] | Potency [2] | outcome [3] | max response [4] 1.34% | Potency [5] | Potency [6] | Potency [7] | Potency [8] | Potency [9] | outcome [10] | Potency [11] | outcome [12] | Potency [13] | Potency [14] | Potency [16] | Potency [18] | outcome [19] | Potency [20]
